Assay results published in PubChem BioAssay (EPA / NIEHS).
Results filed as inconclusive are left out. Calls of active or inactive are those of the source. The calls were made as follows: active = hit-call score of the fitted dose curve at least 0.9, where 1 is the maximum; inconclusive = response in the unintended direction; inactive = score below 0.9.

target: human CYP2D6, CYP2D6 (gene 1565) (UniProt P10635); assay: NVS_ADME_hCYP2D6: NovaScreen (NVS) CYP450-related Enzyme Activity (ADME) Assay for human CYP2D6 (AID 2283107)
Description: NVS_ADME_hCYP2D6 is a biochemical, single-readout assay that uses extracted gene-proteins from insect cells in a cell-free assay. Measurements were taken 1 hour after chemical dosing in a 96-well plate.NVS_ADME_hCYP2D6 is one of one assay component(s) measured or calculated from the NVS_ADME_hCYP2D6 assay. It is designed to make measurements of enzyme activity, a form of enzyme reporter, as detected with fluorescence intensity signals by Fluorescence technology.Data from the assay component NVS_ADME_hCYP2D6 was analyzed into 1 assay endpoint. This assay endpoint, NVS_ADME_hCYP2D6, was analyzed in the positive analysis fitting direction relative to Acetonitrile as the negative control and baseline of activity. Using a type of enzyme reporter, loss-of-signal activity can be used to understand changes in the enzymatic activity as they relate to the gene CYP2D6. Furthermore, this assay endpoint can be referred to as a primary readout, because this assay has produced multiple assay endpoints where this one serves a enzymatic activity function. To generalize the intended target to other relatable targets, this assay endpoint is annotated to the cyp intended target family, where the subfamily is xenobiotic metabolism.
(§1) Binding assays used specific radioligands (tritiated, iodinated) with non-radioactive competitive displacement ligands in agonist or antagonist protocols (as indicated) and various reference compounds and inhibitors to titrate specific binding to receptors and transporters. Most enzyme assays (CYPs, kinases, phosphatases, proteases, HDACs) used recombinant protein and specific substrates (fluorescence mostly, some colorimetric and radioactive) and inhibitors, followed by a biochemical separation of substrate and product. All assays for the biochemical HTS were initially run in duplicate at a single concentration (10 uM for CYP450 assays and 25 uM for all others). […] Each assay was run with positive and negative controls, and concurrent controls on every plate. […]

human CYP2D6, CYP2D6 (gene 1565), sequence (P10635 whole entry, looked up): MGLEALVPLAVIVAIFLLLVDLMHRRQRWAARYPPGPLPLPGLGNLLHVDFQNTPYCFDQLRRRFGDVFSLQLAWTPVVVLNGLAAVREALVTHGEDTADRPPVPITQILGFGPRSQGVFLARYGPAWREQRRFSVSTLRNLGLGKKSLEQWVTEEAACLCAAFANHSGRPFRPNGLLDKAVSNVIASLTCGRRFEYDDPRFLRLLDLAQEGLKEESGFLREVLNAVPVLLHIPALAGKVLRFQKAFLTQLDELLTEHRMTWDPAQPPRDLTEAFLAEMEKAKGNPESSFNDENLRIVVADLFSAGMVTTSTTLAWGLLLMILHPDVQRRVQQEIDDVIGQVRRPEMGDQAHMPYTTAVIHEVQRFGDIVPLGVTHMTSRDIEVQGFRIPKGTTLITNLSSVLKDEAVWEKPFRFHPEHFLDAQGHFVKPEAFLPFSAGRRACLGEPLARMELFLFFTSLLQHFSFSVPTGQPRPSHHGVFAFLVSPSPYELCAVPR

Compound	AC50	outcome
CC(C)[N+](C)(CCOC(=O)C1c2ccccc2Oc2ccccc21)C(C)C	0.741 µM (active)	
Cc1cc(C)n(CO)n1		inactive
CCc1occc(=O)c1O	3.97 µM (active)	

target: Cytochrome P450 3A4 (Homo sapiens) (UniProt P08684); assay: NVS_ADME_hCYP3A4: NovaScreen (NVS) CYP450-related Enzyme Activity (ADME) Assay for human CYP3A4 (AID 2283110)
Procedure, shortened: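 Compounds screened in duplicate at 10 uM, with follow-up concentration-response for actives, against insect-cell-expressed recombinant enzyme. Activity read by fluorescence 0.33 h after dosing; loss of signal versus acetonitrile control indicates inhibition.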

Cytochrome P450 3A4 (Homo sapiens), sequence (P08684 whole entry, looked up): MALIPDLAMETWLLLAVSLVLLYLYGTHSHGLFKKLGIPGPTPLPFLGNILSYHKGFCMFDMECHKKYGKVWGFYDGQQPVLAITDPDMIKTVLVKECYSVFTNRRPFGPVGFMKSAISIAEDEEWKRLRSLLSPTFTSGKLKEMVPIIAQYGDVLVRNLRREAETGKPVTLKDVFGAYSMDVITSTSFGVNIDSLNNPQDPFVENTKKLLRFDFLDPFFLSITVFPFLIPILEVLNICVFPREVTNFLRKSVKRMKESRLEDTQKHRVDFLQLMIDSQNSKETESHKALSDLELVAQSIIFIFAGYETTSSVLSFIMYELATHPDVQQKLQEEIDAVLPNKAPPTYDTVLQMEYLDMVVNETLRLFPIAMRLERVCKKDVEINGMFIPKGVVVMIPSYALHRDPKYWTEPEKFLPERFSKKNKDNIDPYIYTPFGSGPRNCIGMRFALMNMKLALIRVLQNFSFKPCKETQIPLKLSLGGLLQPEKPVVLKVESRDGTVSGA

Compound	outcome
Oc1c(Cl)cc(Cl)c(Cl)c1Cl	inactive
CC1=C(O)C(=O)C(C)O1 (configuration not stated)	inactive
C=CC(=O)OCC(C)OCC(C)OCC(C)OC(=O)C=C (configuration not stated)	inactive
Cc1c(O)cccc1O	inactive

target: Cytochrome P450 2C19 (Homo sapiens) (UniProt P33261); assay: NVS_ADME_hCYP2C19: NovaScreen (NVS) CYP450-related Enzyme Activity (ADME) Assay for human CYP2C19 (AID 2283113);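 also: potency for inhibition seen as loss of fluorescent signal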
Procedure, shortened: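 Fluorescence intensity was measured 1 hour after chemicals were added to insect-cell-derived recombinant CYP2C19 with fluorogenic substrate. Decreased signal versus acetonitrile control was taken as reduced enzyme activity; initial testing used 10 uM in duplicate.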

Compound	AC50
c1ccc2sc(SSN3CCOCC3)nc2c1	0.01 µM (active)
CCOC(=O)C1=NOC(c2ccccc2)(c2ccccc2)C1	1.8 µM (active)
Cc1ccc([N+](=O)[O-])cc1N	4.92 µM (active)
C=CC(=O)OCCCCCCCC(C)C	1.67 µM (active)
Cc1cc(C)n(CO)n1	4.01 µM (active)

target: human Caspase 5 (CASP5), CASP5 (gene 838) (UniProt P51878); assay: NVS_ENZ_hCASP5: NovaScreen (NVS) Enzymatic Assay for human Caspase 5 (CASP5) (AID 2283137)
Procedure, shortened: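 Fluorescent substrate readout of CASP5 activity (loss-of-signal), measured 2 h post-dose. Protein expressed in E. coli. Primary screen duplicate at 25 uM; actives meeting threshold (e.g., 30% inhibition) rerun singleton, max 50 uM.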

human Caspase 5 (CASP5), CASP5 (gene 838), sequence (P51878 whole entry, looked up): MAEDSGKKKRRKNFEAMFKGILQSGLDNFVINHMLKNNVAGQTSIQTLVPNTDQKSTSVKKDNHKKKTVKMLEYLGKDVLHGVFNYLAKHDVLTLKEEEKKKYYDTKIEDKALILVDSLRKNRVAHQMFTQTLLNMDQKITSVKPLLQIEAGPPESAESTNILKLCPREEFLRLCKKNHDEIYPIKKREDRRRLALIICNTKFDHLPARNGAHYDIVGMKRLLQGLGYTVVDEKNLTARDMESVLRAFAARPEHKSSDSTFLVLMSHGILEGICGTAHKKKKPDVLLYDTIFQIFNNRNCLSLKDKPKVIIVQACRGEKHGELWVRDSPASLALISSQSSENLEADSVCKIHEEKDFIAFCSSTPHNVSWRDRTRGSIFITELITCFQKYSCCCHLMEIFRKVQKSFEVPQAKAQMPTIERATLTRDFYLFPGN

Compound	outcome	AC50
CCOC(=O)/C=C\C(=O)OCC	inactive	
CCOC(=O)C1=NOC(c2ccccc2)(c2ccccc2)C1	inactive	
Fc1ccc(Br)cc1	inactive	
CO[Si](CCCS)(OC)OC		25 µM (active)
COc1ccc(C(=O)/C(Br)=C\C(=O)O)cc1		18.5 µM (active)

target: human Beta-secretase (BACE), BACE1 (gene 23621) (UniProt P56817); assay: NVS_ENZ_hBACE: NovaScreen (NVS) Enzymatic Assay for human Beta-secretase (BACE) (AID 2283140);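 also: hits are inhibitors that reduce fluorescent substrate signal versus DMSO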
Description: NVS_ENZ_hBACE is a biochemical, single-readout assay that uses extracted gene-proteins from SF9 in a cell-free assay. Measurements were taken 1 hour after chemical dosing in a 96-well plate.NVS_ENZ_hBACE is one of one assay component(s) measured or calculated from the NVS_ENZ_hBACE assay. It is designed to make measurements of enzyme activity, a form of enzyme reporter, as detected with fluorescence intensity signals by Fluorescence technology.Data from the assay component NVS_ENZ_hBACE was analyzed into 1 assay endpoint. This assay endpoint, NVS_ENZ_hBACE, was analyzed in the positive analysis fitting direction relative to DMSO as the negative control and baseline of activity. Using a type of enzyme reporter, loss-of-signal activity can be used to understand changes in the enzymatic activity as they relate to the gene BACE1. Furthermore, this assay endpoint can be referred to as a primary readout, because […]. To generalize the intended target to other relatable targets, this assay endpoint is annotated to the protease intended target family, where the subfamily is aspartate protease.
as §1

human Beta-secretase (BACE), BACE1 (gene 23621), sequence (P56817 whole entry, looked up): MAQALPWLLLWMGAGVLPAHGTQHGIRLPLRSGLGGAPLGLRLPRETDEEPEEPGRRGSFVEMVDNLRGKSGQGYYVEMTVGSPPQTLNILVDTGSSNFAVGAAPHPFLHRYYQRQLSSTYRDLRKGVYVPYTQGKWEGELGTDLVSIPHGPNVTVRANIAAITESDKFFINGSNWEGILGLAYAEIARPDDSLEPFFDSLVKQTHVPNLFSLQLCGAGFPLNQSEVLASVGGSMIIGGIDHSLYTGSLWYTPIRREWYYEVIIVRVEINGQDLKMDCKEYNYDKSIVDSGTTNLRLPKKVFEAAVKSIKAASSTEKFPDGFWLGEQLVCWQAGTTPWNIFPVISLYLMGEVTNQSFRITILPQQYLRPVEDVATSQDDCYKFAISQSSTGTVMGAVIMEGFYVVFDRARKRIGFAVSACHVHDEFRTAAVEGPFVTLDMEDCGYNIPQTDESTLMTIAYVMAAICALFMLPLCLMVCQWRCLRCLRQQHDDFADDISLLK

Compound	AC50
COc1ccc(C(=O)/C(Br)=C\C(=O)O)cc1	39.1 µM (active)
COC(OC)(C(=O)c1ccccc1)c1ccccc1	43.1 µM (active)
C=CCCCCCCCCC=O	13.1 µM (active)

target: human Dual Specificity Protein Phosphatase 3 (DUSP3), DUSP3 (gene 1845) (UniProt P51452); assay: NVS_ENZ_hDUSP3: NovaScreen (NVS) Enzymatic Assay for human Dual Specificity Protein Phosphatase 3 (DUSP3) (AID 2283152);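 also: phosphatase activity of recombinant human DUSP3 on a fluorogenic substrate without cells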
Procedure, shortened: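 Cell-free fluorescence-intensity enzyme activity assay with recombinant protein and substrate; loss of signal fitted relative to DMSO baseline. Primary screen in duplicate at 25 uM, actives then run in concentration series; measured 0 h after dosing.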

human Dual Specificity Protein Phosphatase 3 (DUSP3), DUSP3 (gene 1845), sequence (P51452 whole entry, looked up): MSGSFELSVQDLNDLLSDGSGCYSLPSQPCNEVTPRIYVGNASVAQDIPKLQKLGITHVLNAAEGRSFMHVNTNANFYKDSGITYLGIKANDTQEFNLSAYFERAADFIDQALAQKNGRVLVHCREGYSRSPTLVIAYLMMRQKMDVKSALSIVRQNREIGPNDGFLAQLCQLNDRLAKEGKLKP

Compound	AC50
c1ccc2sc(SSN3CCOCC3)nc2c1	1.39 µM (active)
CCOC(=O)/C=C\C(=O)OCC	14.7 µM (active)
Fc1ccc(Br)cc1	13.7 µM (active)
CC(C)CCCCCOC(=O)CS	25 µM (active)
C=CC(=O)NC(C)(C)C	13.6 µM (active)

target: human Ephrin type-A Receptor 1 (EphA1), EPHA1 (gene 2041) (UniProt P21709); assay: NVS_ENZ_hEphA1: NovaScreen (NVS) Enzymatic Assay for human Ephrin type-A Receptor 1 (EphA1) (AID 2283158);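 also: activity is signal loss versus DMSO meaning EphA1 kinase inhibition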
Procedure, shortened: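 Chemicals first tested in duplicate at 25 uM against recombinant EphA1 with a fluorescent substrate; those passing threshold went to singleton dose-response topping at 50 uM. Activity read 1 h later as mobility-shift fluorescence, loss of signal relative to DMSO.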

human Ephrin type-A Receptor 1 (EphA1), EPHA1 (gene 2041), sequence (P21709 whole entry, looked up): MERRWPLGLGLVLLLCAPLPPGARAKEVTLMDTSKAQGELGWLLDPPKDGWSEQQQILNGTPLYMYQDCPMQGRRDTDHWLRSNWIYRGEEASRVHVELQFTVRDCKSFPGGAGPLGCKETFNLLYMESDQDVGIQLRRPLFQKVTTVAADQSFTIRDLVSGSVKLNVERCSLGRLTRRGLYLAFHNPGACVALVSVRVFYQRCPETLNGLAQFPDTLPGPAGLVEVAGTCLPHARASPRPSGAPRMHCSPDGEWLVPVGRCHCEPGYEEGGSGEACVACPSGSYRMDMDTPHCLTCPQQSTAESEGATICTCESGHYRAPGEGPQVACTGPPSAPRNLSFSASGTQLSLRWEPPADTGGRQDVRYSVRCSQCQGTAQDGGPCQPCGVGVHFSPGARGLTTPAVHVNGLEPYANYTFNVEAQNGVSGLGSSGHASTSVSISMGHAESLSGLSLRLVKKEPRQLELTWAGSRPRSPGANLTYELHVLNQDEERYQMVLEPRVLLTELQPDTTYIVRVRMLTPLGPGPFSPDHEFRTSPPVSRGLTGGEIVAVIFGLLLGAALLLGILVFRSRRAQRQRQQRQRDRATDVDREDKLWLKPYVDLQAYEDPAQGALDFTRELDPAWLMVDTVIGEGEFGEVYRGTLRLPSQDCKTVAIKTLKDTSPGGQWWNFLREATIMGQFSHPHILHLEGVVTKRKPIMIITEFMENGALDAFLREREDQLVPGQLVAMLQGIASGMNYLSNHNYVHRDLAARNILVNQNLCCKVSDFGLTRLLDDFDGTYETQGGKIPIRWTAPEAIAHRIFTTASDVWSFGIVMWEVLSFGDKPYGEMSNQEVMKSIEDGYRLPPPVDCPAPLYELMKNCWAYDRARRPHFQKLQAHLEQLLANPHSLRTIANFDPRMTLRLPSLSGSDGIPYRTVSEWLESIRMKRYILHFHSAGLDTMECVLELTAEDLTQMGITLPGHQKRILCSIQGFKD

Compound	outcome
CC=C(C)C(C)=O	inactive
C=C(C)OC(C)=O	inactive
CC1=C(O)C(=O)C(C)O1 (configuration not stated)	inactive
CC/C=C\CCOC(=O)c1ccccc1O	inactive
C=CC(=O)OCCCCCCCC(C)C	inactive
CCOc1ccc(NC(N)=O)cc1	inactive
C=CC(=O)OCC(C)OCC(C)OCC(C)OC(=O)C=C (configuration not stated)	inactive
CC(=O)OC(C)c1ccccc1 (configuration not stated)	inactive
CC(=O)CC(=O)Nc1ccccc1C	inactive
Nc1cccc(N)n1	inactive
CCCCOCCOCCOC(C)=O	inactive
Nc1ncnc2nc[nH]c12	inactive
O=C(Oc1ccccc1)c1ccccc1C(=O)Oc1ccccc1	inactive
CC=C(C)C=CC=C(C)C	inactive
CC(C)CO	inactive
COC(OC)(C(=O)c1ccccc1)c1ccccc1	inactive
CCCCCC1=CCCC1=O	inactive
